The record followed here is PubChem BioAssay.

Calls of active or inactive are those of the source.

Tested on in one experiment: not listed separately
Put plainly: change in splice reporter luminescence, either direction, cell-based, HEK293, spliceosome inhibition project, primary screen (AID 1101).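 Also: HEK293 cells carrying a splicing-competent luciferase reporter gene; test concentration not given here.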 The settings on record: HEK293 splicing luciferase reporter, 24 h, higher = more signal, called active from +8 up or from −8 down. On the technique in general: Reporter assays use an easily measured gene product as a stand-in for the process of interest.
As to `CC(=O)n1cc(C(O)C2C=CC3C(=O)N(c4ccccc4)C(=O)C3N2Nc2ccc(C(C)C)cc2)c2ccccc21` (configuration not stated), the z-score was 0.811 (inactive). The same measure, in the same setting: the figure for `C=C(COC)C(=O)CC[C@H](OC(C)=O)c1ccc(OCCO)cc1` is -1.5 (inactive). For the molecule `Cc1ccccc1C(O)C1C=CC2C(=O)NC(=O)C2N1Nc1ccc(Cl)cc1Cl` (configuration not stated), the z-score is 0.812 (inactive).

For the next experiment, the target named is Fibroblast growth factor 10 (Homo sapiens) (UniProt O15520). The experiment is described as follows: compounds binding fibroblast growth factor 10 – biochemical, small-molecule microarray, 635 nm fluorescence, primary screen (AID 1102). The settings on record: FGF10 binding, fluorescence 635 nm, higher = more signal.
Sequence of Fibroblast growth factor 10 (Homo sapiens) (O15520 whole entry, looked up): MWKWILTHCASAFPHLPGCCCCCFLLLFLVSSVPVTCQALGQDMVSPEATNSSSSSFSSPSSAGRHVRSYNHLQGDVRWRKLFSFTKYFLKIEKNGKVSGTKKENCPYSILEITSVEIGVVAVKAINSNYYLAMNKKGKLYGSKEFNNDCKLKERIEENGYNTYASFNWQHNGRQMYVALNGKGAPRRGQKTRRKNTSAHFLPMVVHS
Regarding `CCOC(=O)C1=CCC(c2ccco2)N(S(=O)(=O)c2ccc(C)cc2)C1` (configuration not stated), the composite z-score is 1.12.

The molecule `COCCOC(=O)N1C(=O)[C@@]2(c3cc(C#CCC(C(=O)OC)C(=O)OC)ccc31)[C@H](C(=O)NC[C@H](O)c1ccccc1)[C@H]1C(=O)O[C@H](c3ccccc3)[C@H](c3ccccc3)N1[C@@H]2c1ccc(OCCO)cc1` displayed a composite z-score of 1.04. Same read-out and setting: the figure for `CCCNC(=O)[C@@]1(Sc2ccc(C)cc2)CC(=O)N(C(C)C)[C@@H]1c1ccc(CO)cc1I` is -0.72; for `COC(=O)[C@@]1(Cc2ccc(F)cc2)[C@H]2c3cc(C(=O)N4CCCC4)n(C)c3C[C@H]2CN1C(=O)c1ccccc1` it is 0.549. On the same count and under the same terms, for `O=C1O[C@H](c2ccccc2)[C@H](c2ccccc2)N2[C@H]1[C@@H](C(=O)N1CCCCCCC1)[C@]1(C(=O)Nc3ccc(C#CC4(O)CCCCCC4)cc31)[C@H]2c1ccc(O)cc1` the value was 1.19; for `O=C1O[C@H](c2ccccc2)[C@H](c2ccccc2)N2[C@H]1[C@@H](C(=O)O)[C@]1(C(=O)Nc3ccc(C#CC4(O)CCCCCC4)cc31)[C@H]2c1ccc(O)cc1`, 0.0884.

In turn, `COCCOC(=O)N1C(=O)[C@@]2(c3ccccc31)[C@H](c1ccccc1OCCO)N1[C@H](c3ccccc3)[C@H](c3ccccc3)OC(=O)[C@H]1[C@@H]2C(N)=O` showed a composite z-score of 1.2. As for `NC(=O)[C@@H]1[C@H]2C(=O)O[C@H](c3ccccc3)[C@H](c3ccccc3)N2[C@H](c2ccc(OCCO)cc2)[C@@]12C(=O)Nc1ccc(C#CCCO)cc12`, the composite z-score was 0.372. On the same count and under the same terms, for `Cc1cccc([C@H]2C[C@H]3C(Br)=C[C@@H]2C(=O)[C@]32CO2)c1` the value was -0.711; for `COc1ccc(C#Cc2ccc3c(c2)[C@]2(C(=O)N3)[C@H](C(=O)Nc3nc4ccccc4s3)[C@H]3C(=O)O[C@H](c4ccccc4)[C@H](c4ccccc4)N3[C@@H]2c2ccccc2OCCO)cc1`, 0.463; for `C=CCNC(=O)[C@@H]1[C@H]2C(=O)O[C@H](c3ccccc3)[C@H](c3ccccc3)N2[C@H](c2ccc(OCCO)cc2)[C@@]12C(=O)N(C(=O)OCCOC)c1ccc(C#CCCO)cc12`, 0.637.

As for `COCC(=C=CC[C@@H](O)c1cccc(OCCO)c1)CCO`, the composite z-score was determined as 0.984. For `COCCOC(=O)N1C(=O)[C@@]2(c3cc(C#CC4(O)CCCCCC4)ccc31)[C@H](C(=O)N1CCN(c3ncccn3)CC1)[C@H]1C(=O)O[C@H](c3ccccc3)[C@H](c3ccccc3)N1[C@@H]2c1ccccc1OCCO`, the composite z-score came out at 0.864.

On to `[N-]=[N+]=Nc1ccccc1C[C@]1(C(=O)O)N=C(c2ccc(OCCCO)cc2)O[C@H]1c1ccccc1N=[N+]=[N-]`, for which the composite z-score came to 0.445. Still for that read-out and setting: the figure for `NC(=O)NCC#Cc1ccc2c(c1)[C@]1(C(=O)N2)[C@H](C(=O)N2CCN(c3ncccn3)CC2)[C@H]2C(=O)O[C@H](c3ccccc3)[C@H](c3ccccc3)N2[C@@H]1c1ccc(OCCO)cc1` is 0.766; for `CN(C)C(=O)[C@@]1(Cc2ccccc2)COC(c2ccc(OCCCO)cc2)=N1` it is -0.304; for `CCN(CC)c1ccc(N2CC=CC34O[C@@H]5C=CCCOC(=O)C5[C@H]3C(=O)N(CCO)[C@@H]4C2=O)cc1` (some centres not stated) it is -0.504. The same measure, in the same setting: for `C[C@@H]1ON(c2ccc(I)cc2)[C@H](c2ccc(OC(=O)OC(C)(C)C)cc2)[C@H]1C(=O)N1C(=O)OC[C@H]1Cc1ccccc1` the value was 0.367; for `COc1cc(CO)cc(I)c1O[C@H]1C=C(C(=O)NCCO)C[C@@H](NCC2CCCCC2)[C@@H]1O`, 0.536; for `C=CCNC(=O)[C@@H]1[C@H]2C(=O)O[C@H](c3ccccc3)[C@H](c3ccccc3)N2[C@H](c2ccc(O)cc2)[C@@]12C(=O)Nc1ccc(C#CCC(C(=O)OC)C(=O)OC)cc12`, 0.242. In turn, `CCOC(=O)C1=C[C@@H](c2ccccc2)N(S(=O)(=O)c2ccc(C)cc2)[C@H]1c1ccccc1` displayed a composite z-score of -0.0005. In turn, `[N-]=[N+]=NC[C@H](Cc1ccccc1)NC(=O)c1ccccc1` gave a composite z-score of -0.0183. For the molecule `COc1ccc(C(O)C2C=CC3C(=O)N(c4ccccc4)C(=O)C3N2Nc2ccccc2F)cc1` (configuration not stated), the composite z-score turned out to be 0.111. On the same count and under the same terms, the figure for `C#C[C@@H](CC)O[Si](C#CCCCC#N)(C(C)C)C(C)C` is -0.232.
